Screening results: PubChem BioAssay, National Center for Advancing Translational Sciences (NCATS)
RXFP1 ag: RXFP1 (human) receptor agonism; AID 2676; Q9HBX9; hit rate 0.3% among 370,000; HEK293T-RXFP1 cAMP TR-FRET, 30 min; response scale: percent of porcine relaxin response, buffer zero; Potency, µM (titrated, usually from 57.5 µM), for inactives: top-dose activation, hits mostly activators; also: potency is read from the fitted curve at half-maximal effect; % is scaled to controls: 0 for no effect and ±100 for the full control effect; nearly all actives have a fitted effect of over 60% in size
Target sequence (Q9HBX9 whole entry, looked up): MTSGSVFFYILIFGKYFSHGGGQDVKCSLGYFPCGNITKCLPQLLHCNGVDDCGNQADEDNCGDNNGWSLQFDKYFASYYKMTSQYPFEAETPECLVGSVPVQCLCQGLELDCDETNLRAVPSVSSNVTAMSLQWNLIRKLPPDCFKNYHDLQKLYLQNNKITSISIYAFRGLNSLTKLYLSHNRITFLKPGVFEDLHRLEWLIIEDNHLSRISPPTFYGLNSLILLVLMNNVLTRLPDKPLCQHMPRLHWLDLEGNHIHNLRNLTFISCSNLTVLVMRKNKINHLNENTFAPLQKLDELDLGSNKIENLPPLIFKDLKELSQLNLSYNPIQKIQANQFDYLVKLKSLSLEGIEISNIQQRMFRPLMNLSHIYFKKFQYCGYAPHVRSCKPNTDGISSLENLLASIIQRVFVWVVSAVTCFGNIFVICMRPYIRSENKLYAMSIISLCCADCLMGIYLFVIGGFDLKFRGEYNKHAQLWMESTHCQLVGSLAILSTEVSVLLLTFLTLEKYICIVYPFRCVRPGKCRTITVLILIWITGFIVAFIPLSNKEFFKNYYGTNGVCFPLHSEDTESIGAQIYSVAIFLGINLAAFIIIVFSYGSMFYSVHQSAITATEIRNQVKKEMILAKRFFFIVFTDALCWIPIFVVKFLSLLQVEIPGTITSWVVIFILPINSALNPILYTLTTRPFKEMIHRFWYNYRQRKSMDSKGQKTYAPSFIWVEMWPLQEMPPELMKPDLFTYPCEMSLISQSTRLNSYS
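Agonist response is measured as cAMP accumulation in an RXFP1-transfected HEK293T line under PDE4 inhibition. Values are scaled between buffer-only and 29 nM porcine relaxin, and EC50s come from standard Hill equation fits.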
GRP78 ERSR act: ER stress response induction in glioma; AID 602332; hit rate 0.02% among 420,000; U87-MG GRP78 promoter luciferase reporter, 16 h; Potency, µM, for the others: top-dose activation, actives largely listed as activators; also: potency is read from the fitted curve at half-maximal effect; series mostly up to about 76 µM; % of control where 0% means no effect; nearly all actives have a fitted effect of over 35% in size
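ERSR induction read as luciferase luminescence (Bright-Glo, 10 min at room temperature) in stably transfected human U87-MG glioma cells exposed to compounds for 16 h, using GRP78 as sensor.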
RXFP1 antagonist: antagonists of human relaxin receptor RXFP1 | AID 1259400 | HEK293-RXFP1, relaxin-stimulated cAMP HTRF, 30 min; stronger effect = lower value | hit rate 0.59% among 350,000 | activity change, negative = inhibition, % at 57.5 µM;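 active = activity change of -60% or lower, but not beyond a set lower limit; inconclusive = change between -60% and -40%, or beyond the set limit; inactive = change above -40%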; also: % is scaled to controls: 0 for no effect and ±100 for the full control effect
hERG WT inh: blocks the wildtype human KCNH2 potassium channel; Q12809; U2OS, BacMam KCNH2, thallium flux FluxOr; stronger effect = lower value; activity change, % at 1.84 µM; hit rate 0.37% among 340,000; AID 720551;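 active = maximum activity change below -70%; inconclusive = maximum activity change between -70% and -50%; inactive = maximum activity change above -50%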; also: % is scaled to controls: 0 for no effect and ±100 for the full control effect
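U2OS cells transduced with wild-type KCNH2 virus are loaded with FluxOr dye for 45 min, and thallium flux is measured in kinetic reads before and after stimulation buffer. Rate constants are normalized to DMSO controls.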
PTHR1 agonist: PTHR1 (human) receptor agonism | hit rate 0.075% among 410,000 | AID 743266 | HEK293 GP2 PTHR1 cells, GloSensor cAMP luminescence, 1 h | Q03431 | Potency, µM (highest dose often 115 µM), inactives show at the highest dose activation, actives largely listed as activators; also: potency is read from the fitted curve at half-maximal effect; nearly all actives have a fitted effect of over 55% in size
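HEK-293-derived GP2 cells expressing PTHR1 and a GloSensor cAMP reporter, 3,000/well, plated overnight, given luciferin plus IBMX (each 0.5 mM as added) for 1 h at 37 °C, then compound for 1 h at 37 °C. Luminescence was read after 15 min at room temperature.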
KCNH2 3.1 inh: inhibitors of human KCNH2 3.1 potassium channel isoform. activity change, % (tested at about 1.8 µM). AID 720553. hit rate 0.95% among 340,000. U2OS KCNH2 3.1, thallium flux FluxOr; stronger effect = lower value;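 active = maximum activity change below -70%; inconclusive = maximum activity change from -70% to -50%; inactive = maximum activity change above -50%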;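 also: thallium influx rate constant from kinetic fluorescence after stimulation buffer; % is scaled to controls: 0 for no effect and ±100 for the full control effect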
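FluxOr-based Tl+ influx in U2OS cells transduced with KCNH2 3.1 virus; rate constants normalized to DMSO controls.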
Active calls of the source: *; [ ] = another dose, or the depositor's remark. Most compounds without a hit are left out; they make up all but 1.4% or so of the library. Unless noted, calls follow the shape of the dose curve; as a rule, active = well fitted curve in the direction sought with a large enough effect; inconclusive = small, poorly fitted or top-dose-only effect, or another doubt; inactive = no such curve, though single readings can be large; an effect the other way counts as inactive or inconclusive.

Screening NC1=NC(=O)/C(=C/c2ccccc2OCC(=O)Nc2ccc(F)cc2)S1 returned GRP78 ERSR act -1%, RXFP1 antagonist 2, hERG WT inh -2, PTHR1 agonist inactive and KCNH2 3.1 inh -5.
For COc1ccc(S(=O)(=O)N2CCN(CC(=O)Nc3ccccc3Cl)CC2)cc1 the results were RXFP1 ag 2%, GRP78 ERSR act -4%, RXFP1 antagonist 0, hERG WT inh 4, PTHR1 agonist -7% and KCNH2 3.1 inh -88*.
`O=C(NCc1ccccc1)c1onc(CSc2ccc(F)cc2)c1C(=O)NCc1ccccc1` gave GRP78 ERSR act -4%, hERG WT inh 1, PTHR1 agonist -12% and KCNH2 3.1 inh 9.
Screening Cc1ccnc(NC(=O)CNC(=O)c2ccc3ccccc3c2)c1 returned RXFP1 ag 0%, GRP78 ERSR act 2%, RXFP1 antagonist -18, hERG WT inh 12, PTHR1 agonist -2% and KCNH2 3.1 inh -16.
For Cc1ccc(S(=O)(=O)Nc2ccccc2/C=N/c2nc3ccccc3n2C(C)C)cc1 the results were RXFP1 ag 0%, GRP78 ERSR act -4%, RXFP1 antagonist -64*, hERG WT inh -9, PTHR1 agonist -7% and KCNH2 3.1 inh -11.
For O=C(c1ccc(-n2cccc2)cc1)N1CCN(Cc2ccccc2)CC1 the results were RXFP1 ag 0%, GRP78 ERSR act 1%, RXFP1 antagonist -3, hERG WT inh -73*, PTHR1 agonist -35% and KCNH2 3.1 inh inconclusive.
`O=C1C(F)=CC(COC(c2ccccc2)(c2ccccc2)c2ccccc2)OC1n1cc(F)c(=O)[nH]c1=O` (stereo unspecified) gave GRP78 ERSR act -14%, RXFP1 antagonist -84*, hERG WT inh 22, PTHR1 agonist -29% and KCNH2 3.1 inh -4.
For CC(C)N(C)CCOC(=O)C1COc2ccccc2O1 (stereo unspecified) the results were RXFP1 ag -1%, GRP78 ERSR act -4%, RXFP1 antagonist 4, hERG WT inh 1, PTHR1 agonist 29% and KCNH2 3.1 inh -204*.
COc1cccc(/C=N/NC(=O)Cn2cnc3c2c(=O)n(C)c(=O)n3C)c1OC was read as RXFP1 ag 18µM*, GRP78 ERSR act -3%, RXFP1 antagonist -4, hERG WT inh -1, PTHR1 agonist inactive and KCNH2 3.1 inh 4.
OCCNCc1c(OCc2ccc(Cl)cc2)ccc2ccccc12 was read as RXFP1 ag 4%, GRP78 ERSR act -6%, RXFP1 antagonist inconclusive, hERG WT inh -128*, PTHR1 agonist -25% and KCNH2 3.1 inh -105*.
For O=C(CN(Cc1ccccc1)S(=O)(=O)c1ccccc1)NC1CC1 the results were RXFP1 ag 1%, GRP78 ERSR act -2%, RXFP1 antagonist -11, hERG WT inh -159*, PTHR1 agonist inactive and KCNH2 3.1 inh -1.
`COc1ccc(CNCc2ccncc2)c(OC)c1` gave RXFP1 ag 1%, GRP78 ERSR act -1%, RXFP1 antagonist 1, hERG WT inh 4, PTHR1 agonist inactive and KCNH2 3.1 inh -7.
Screening C/C(=N\NC(=S)Nc1c(C)cccc1C)c1ccc(O)cc1 returned RXFP1 ag -6%, GRP78 ERSR act -6%, RXFP1 antagonist -3, hERG WT inh -6, PTHR1 agonist -25% and KCNH2 3.1 inh 6.
`CN(Cc1ccccc1)S(=O)(=O)c1cccc2cccnc12` gave RXFP1 ag 2%, GRP78 ERSR act -1%, RXFP1 antagonist -15, hERG WT inh -76*, PTHR1 agonist -8%[57.5 µM] and KCNH2 3.1 inh 20.
COc1ccc(OCc2nc3ccccc3n2Cc2ccc(C(C)(C)C)cc2)cc1 was read as RXFP1 ag 5%, GRP78 ERSR act 9% and PTHR1 agonist -13%.
CS(=O)(=O)n1nc(-c2cccnc2)nc1NCc1ccccc1 was read as RXFP1 ag 0%, GRP78 ERSR act 3%, RXFP1 antagonist -1, hERG WT inh -14, PTHR1 agonist inactive and KCNH2 3.1 inh -8.
Screening COCC(=O)Nc1c(C(=O)Nc2ccc3c(c2)OCO3)oc2ccccc12 returned RXFP1 ag -1%, GRP78 ERSR act 2%, RXFP1 antagonist 17, hERG WT inh -18, PTHR1 agonist 9% and KCNH2 3.1 inh 4.
`Cc1ccc(C(=O)N2CCC(C(N)=O)CC2)cc1C` gave RXFP1 ag -1%, GRP78 ERSR act -1%, RXFP1 antagonist -13, hERG WT inh 2, PTHR1 agonist -6%[57.5 µM] and KCNH2 3.1 inh 10.
`Cc1ccc(CNS(=O)(=O)c2ccc(-c3cnc(C4CC4)o3)cc2)cc1` gave RXFP1 ag 1%, GRP78 ERSR act -1%, RXFP1 antagonist 12, hERG WT inh -14, PTHR1 agonist -21% and KCNH2 3.1 inh -89*.
CCc1nnc(SCC(=O)Nc2nnc(C)s2)n1CC1CCCO1 (stereo unspecified) was read as RXFP1 ag 6%, GRP78 ERSR act -5%, RXFP1 antagonist 2, hERG WT inh -5, PTHR1 agonist inactive and KCNH2 3.1 inh -5.
Screening Cc1ccc(S(=O)(=O)Nc2cccc(C(=O)NCCN3CCOCC3)c2)cc1F returned RXFP1 ag 0%, GRP78 ERSR act 2%, RXFP1 antagonist 7, hERG WT inh 9, PTHR1 agonist -31% and KCNH2 3.1 inh -10.
`Cc1ccc(Cn2nc(C)c(NC(=O)C3(C)CC3(Br)Br)c2C)cc1` (stereo unspecified) gave RXFP1 ag 0%, GRP78 ERSR act -5%, RXFP1 antagonist 13, hERG WT inh 6, PTHR1 agonist -18% and KCNH2 3.1 inh -16.
Screening Cc1cc(C)nc(NC(=O)/C=C/c2cccs2)c1 returned RXFP1 ag 1%, GRP78 ERSR act 3%, RXFP1 antagonist -9, hERG WT inh 6, PTHR1 agonist inactive and KCNH2 3.1 inh -9.
For COc1ccc(C(=O)NCC(=O)N/N=C/c2cccc(OC(=O)c3ccco3)c2)cc1OC the results were RXFP1 ag 0%, GRP78 ERSR act 0%, RXFP1 antagonist 0, hERG WT inh -75*, PTHR1 agonist inactive and KCNH2 3.1 inh -3.
Screening CN(C)CCNc1ccc2ncn3c4ccc(O)cc4c(=O)c1c23 returned GRP78 ERSR act 0%, RXFP1 antagonist -4, hERG WT inh -1, PTHR1 agonist -2% and KCNH2 3.1 inh -6.
For COC(=O)[C@]1(Cc2ccccc2)N[C@H](CN(C)C(=O)Nc2ccc(F)cc2)[C@@H]2C(=O)N(C)C(=O)[C@@H]21 the results were GRP78 ERSR act -1%, hERG WT inh -8 and PTHR1 agonist 6%.
